# Screening results: PubChem, several laboratories
# Hits are enriched below; roughly 27% of the tested compounds scored in any of these assays.
# CYP2C9 inh: inhibitors of human CYP2C9; P11712; 96,000 tested, 20% active; CYP2C9 Supersomes, luciferin-H conversion, luminescence; inhibition, % at 5 µM;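 active means blocking of liver enzyme CYP2C9 beyond about 50% at 5 µM, limit read from the data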
# CYP2C9 act: increases human cytochrome P450 2C9 activity | P11712 | recombinant CYP2C9, luciferin-H conversion, luminescence; active compounds read high; factor 1 = untreated enzyme, 0 = blocked | activation factor at 5 µM | 96,000 tested, 1.4% active;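 active means activation factor of 2 or more for CYP2C9 at a 5 µM dose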
# CYP2C19 inh: inhibitors of human CYP2C19; P33261; CYP2C19 Supersomes, luciferin-H EGE luminescence, 30 min; inhibition, % at 5 µM; 96,000 tested, 21% active; AID 778;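 active means CYP2C19 inhibition above a set limit at 5 µM in the primary screen, cut at about 50% in these data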
# CYP2C19 act: activators of human cytochrome P450 2C19; activation factor at 5 µM; P33261; recombinant CYP2C19, luciferin-H EGE luminescence; active compounds read high; 0 = fully inhibited enzyme, 1 = untreated enzyme; AID 1025; 96,000 tested, under 10 active;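 active means activation factor of at least 2 at 5 µM in the primary screen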
# Cav32 inh: blocks human Cav3.2 T-type calcium channel; O95180; Cav3.2-expressing cells, Fluo-4 calcium fluorescence FDSS; active compounds read low; B-score at 10 µM; 100,000 tested, 4% active;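 active means single-dose well whose peak fluorescence ratio is a statistical outlier from its plate by either plate-standardised score or position-corrected B-score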
# Hits are given with their value; i = inactive; nt = not tested or not shown.
SMILES,CYP2C9 inh,CYP2C9 act,CYP2C19 inh,CYP2C19 act,Cav32 inh
COCCn1nnnc1C(c1cc2cc(OC)ccc2[nH]c1=O)N1CCC(Cc2ccccc2)CC1 (stereo not given),i,i,i,i,i
CCC(C)(C)n1nnnc1C(c1ccncc1)N1CCC(Cc2ccccc2)CC1 (stereo not given),91,i,90,i,-3.7
CNC(=O)c1ccc(-c2sc3nc(N4CCOCC4)c4c(c3c2N)CCCC4)o1,94,i,92,i,i
COCCNC(=O)CSc1nc2ccccc2c(=O)n1CCCC(=O)NCc1ccccc1,69.8,i,i,i,i
Cc1ccc(C(=O)NCc2ccc(N3CCN(C(=O)OC(C)(C)C)CC3)cc2)cc1,i,i,i,i,nt
CCOC(=O)c1c(C)[nH]c(C(=O)COC(=O)CSCC(=O)N(CC)CC)c1C,i,i,i,i,i
O=C(O)CSc1nc2ccccc2[nH]1,i,i,i,i,i
Cc1ccccc1NC(=S)NCCC(c1ccccc1)c1ccccc1,64,i,63,i,-4.4
C=CCn1c(SCC(=O)NCc2ccco2)nc2sc3c(c2c1=O)CCC3,i,i,i,i,i
O=C(NCCSCc1ccccc1)c1ccc(C2SCC(=O)N2Cc2ccccc2)cc1 (stereo not given),97,i,92,i,i
CCn1c(SCC(=O)Nc2ccccc2-c2ccccc2)nnc1-c1ccoc1C,86,i,80,i,i
Cc1ccc(-c2ccc(OCC(=O)N3CCOCC3)cc2)cc1,i,i,i,i,i
CCOC(=O)c1ccc(NC(=O)CCC2COc3ccccc3O2)cc1 (stereo not given),69,i,i,i,i
O=C(NC1(C(F)(F)F)C(=O)Nc2c1c(=O)[nH]c(=O)n2-c1ccccc1)c1ccncc1 (stereo not given),nt,nt,nt,nt,i
CCOC(=O)N1CCN(c2cc(=O)n(-c3ccc(C)cc3)c(=O)[nH]2)CC1,nt,nt,nt,nt,i
CN(Cc1ccccc1)S(=O)(=O)c1ccc(NS(=O)(=O)Cc2ccccc2)cc1,94,i,94,i,-3.8
COC(=O)c1ccc(Oc2coc3cc(OCc4cnn(-c5ccccc5)c4)ccc3c2=O)cc1,i,i,i,i,i
Cc1cc(C)n2c(SCC(=O)Nc3ccc(Cl)cn3)nnc2n1,i,i,i,i,i
Cc1ccccc1N(Cc1nnc2n1CCCCC2)C(=O)Nc1ccccc1,i,i,i,i,i
COc1ccccc1C(c1nnnn1CCc1ccccc1)N1CCCCCC1 (stereo not given),i,i,i,i,-8.98
CCOC(=O)c1cc2cc(OC)ccc2nc1C,nt,nt,nt,nt,i
CSc1ccc(S(=O)(=O)NCCSC(C)(C)C)cc1,i,i,86,i,i
CC(C)(C)Nc1nc(Oc2ccc(=O)n(-c3ccccc3)n2)nc(N2CCOCC2)n1,68,i,54,i,i
C=CCc1cccc2cc(NC(C)=O)c(=O)oc12,i,2.8,i,i,i
O=C(NCc1ccccc1Cl)C1CCCN(S(=O)(=O)c2cnc[nH]2)C1 (stereo not given),91.7,i,95.6,i,i
SMILES,CYP2C9 inh,CYP2C9 act,CYP2C19 inh,CYP2C19 act,Cav32 inh
Cc1ccc(CCN2CC(C(=O)NCCCN3CCCCCC3)CC2=O)cc1 (stereo not given),i,i,i,i,i
CCC(CC)c1nnc(NC(=O)c2c(C)nn(Cc3ccccc3Cl)c2C)s1,52.3,i,i,i,i
COc1ccc(CNC(=O)c2cnn3c(C(F)F)cc(C)nc23)cc1,nt,nt,nt,nt,i
Clc1ccc(OCc2nnc(-c3ccccc3Br)o2)c(Cl)c1,i,i,i,i,i
Cc1c(OCc2ccccc2)c(=O)ccn1Cc1ccc(Cl)cc1,57.3,i,i,i,i
O=C(Cn1c(-c2ccccc2)noc1=O)Nc1ccc(S(=O)(=O)N2CCOCC2)cc1,73,i,i,i,i
Cc1cnc(NC(=O)CSc2nc3ccccc3s2)s1,i,i,i,i,-4.61
COC(=O)C(NC(=O)c1ccccc1)(Nc1cc(C)cc(C)n1)C(F)(F)F (stereo not given),nt,nt,nt,nt,-4.19
COc1ccc(S(=O)(=O)N(CC(=O)Nc2cccnc2)c2ccccc2OC)cc1,94,i,54,i,i
Cc1c(C(=O)N2CCCC2)oc2c1-c1[nH]ncc1CC2,nt,nt,nt,nt,i
CC1(C)CC(=O)c2c(nc(SCC(=O)Nc3nsc(-c4ccccc4)n3)c(C#N)c2-c2ccccc2)C1,85,i,54,i,-2.4
COc1cccc(C(=O)Oc2cc(N)n(S(=O)(=O)c3ccc(C)cc3)n2)c1OC,76,i,i,i,nt
CCOC(=O)Cn1nnnc1CN(Cc1ccc(OC)cc1)Cc1cc2cc(C)ccc2[nH]c1=O,nt,nt,nt,nt,i
O=C(c1c(F)cccc1F)N(Cc1ccccn1)C1CCCC1,i,i,i,i,i
CCC(C)NS(=O)(=O)c1ccc(OCC(=O)NCC2CCCO2)cc1 (stereo not given),i,i,i,i,i
CCOc1ccc(N2C(=O)C(Cl)=C(Nc3ccccc3O)C2=O)cc1,i,i,i,i,i
c1ccc(COc2ccc(Nc3ncnc4nc[nH]c34)cc2)cc1,i,i,i,i,i
COC(=O)c1c(-c2ccc(F)cc2)csc1NC(=O)c1ccco1,64,i,i,i,i
COC(=O)c1ccccc1NC(=O)Oc1ccc(C(C)C)cc1,i,i,i,i,i
CN(c1ccccc1)S(=O)(=O)c1ccc(C(=O)OCC(=O)N2CCOCC2)cc1,i,i,54.8,i,i
COc1ccc(OC)c(-n2c(SC)nnc2-c2c[nH]c3ccccc23)c1,68,i,78,i,i
O=C(N/N=C/c1ccncc1)c1ccccc1,i,i,i,i,i
O=S(=O)(NCCc1cn2ccccc2n1)c1cccs1,i,i,i,i,i
COc1ccccc1NCCC(=O)OCC(=O)NCc1ccco1,i,i,i,i,i
O=C1CC2(CCCCC2)Oc2ccc(F)cc21,nt,nt,nt,nt,i
SMILES,CYP2C9 inh,CYP2C9 act,CYP2C19 inh,CYP2C19 act,Cav32 inh
CCOc1ccc(CCNC(=O)CN(C)S(=O)(=O)c2cccc3nsnc23)cc1OCC,i,i,i,i,i
Cc1nc(C(=O)Nc2ccc(Cl)cc2Cl)nn1-c1cc(OC(C)C)c(Cl)cc1Cl,58,i,i,i,i
O=C(c1cccs1)N(CC1CCCO1)c1nc(-c2ccccc2)cs1 (stereo not given),88.9,i,95.3,i,i
COc1cccc(N=C2SC(C(=O)Nc3ccccc3F)CC(=O)N2C)c1 (stereo not given),62,i,i,i,i
COC(Cc1nnc(SC)n1-c1ccccc1)OC,i,i,i,i,i
CC(=O)CSc1ncnc2nc[nH]c12,i,i,i,i,i
COc1cc(CN/C(C)=C(\C#N)C(N)=O)cc(OC)c1OC,51.0,i,66.7,i,i
